Shown are actives, neighbours in structure and some others; about 14% of the full set was active somewhere.
Pf growth 96h – inhibits malaria parasite growth, 96 h; P. falciparum luciferase reporter growth, 96 h; Potency, µM (doses to about 28.7 µM), inactives show top-dose activity change, negative = inhibition, actives largely listed as inhibitors; 320,000 tested, 6.9% active; note: potency is the fitted concentration of half-maximal effect
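P. falciparum expressing integrated firefly luciferase, in erythrocytes at 2% hematocrit, 0.05% parasitemia, incubated with compounds 96 h at 37 C, 5% CO2. Growth inhibition read as loss of luminescence; two-generation exposure targets delayed-death apicoplast inhibitors.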
Pf growth 48h – inhibits P. falciparum growth in the first generation, 48 h; Potency, µM (top dose mostly 28.7 µM), for the others: at the top dose activity change, negative = inhibition, usual class: inhibitors; P. falciparum luciferase growth in erythrocytes, 48 h; 310,000 tested, 5.9% active; note: potency is the fitted concentration of half-maximal effect
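Cell-based growth assay: transgenic P. falciparum expressing firefly luciferase, cultured in red cells within RPMI 1640 containing 0.5% w/v Albumax, 24 mM bicarbonate and gentamycin. A drop in luciferase activity indicates inhibition.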
Lassa entry inh – Lassa virus entry inhibition. Potency, µM (highest dose often 37.9 µM), inactives show at the top dose activity change, negative = inhibition, actives largely listed as inhibitors. Lassa virus pseudotype entry inhibition, cell reporter. 300,000 tested, 1.2% active; calls by dose curve; tested in HEK293 cells; note: potency is the fitted concentration of half-maximal effect; nearly all actives have a fitted effect of over 50% in size
HCV inh – blocks hepatitis C virus | Potency, µM (doses to about 41.8 µM), without a hit: top-dose activity change, negative = inhibition, actives largely listed as inhibitors | Huh7.5.1 HCVcc-Cre infection, luciferase reporter, 44 h | AID 651820 | 340,000 tested, 3.4% active; note: potency is the fitted concentration of half-maximal effect
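Antiviral activity was scored by luciferase reporter output from cells infected with HCVcc-Cre (~0.5 moi) in presence of compound, 44 h infection period, cells seeded 1,000/well 4 h prior.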
MARV entry inh – inhibitors of Marburg virus binding or cell entry; Marburg virus pseudotyped entry inhibition, cell reporter; Potency, µM (doses to about 37.8 µM), for the others: top-dose activity change, negative = inhibition, usual class: inhibitors; 300,000 tested, 1.8% active; AID 540276; calls by dose curve; tested in HEK293 cells; note: potency is the fitted concentration of half-maximal effect
HCMV antiviral – blocks human cytomegalovirus replication; HFF cells, HCMV-luciferase reporter, 72 h; active compounds read low; 410,000 tested, 4.5% active; activity change, negative = inhibition, % at 57.5 µM; AID 1259415; in the data active = activity change below about -60%; inconclusive = no clear call, values can overlap the other calls; inactive = above about -39%
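Cell-based, HFFs, 1000 cells/well, 16 h 37C; cpds in DMSO + HCMV-luc, MOI 1 PFU/cell; 72 h 37C; OneGlo luminescence after 5 min RT; norm. to buffer vs Salinomycin 10uM.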
Active calls of the source: *; ? = inconclusive; . = not tested or not shown; [ ] = remark or other dose. Unless noted, calls come from the whole dose curve; as a rule, active = well fitted inhibition curve with a large enough effect; inconclusive = small, poorly fitted or top-dose-only effect, or another doubt; inactive = no such curve, though single readings can be large or run the other way. % is set by controls: 0 for no effect and ±100 for the full control effect.

SMILES	Pf growth 96h	Pf growth 48h	Lassa entry inh	HCV inh	MARV entry inh	HCMV antiviral
COCCn1c(=N)c(C(=O)NCCc2ccc(OC)cc2)cc2c(=O)n3cccc(C)c3nc21	2.9µM*	2.1µM*	-13%	13%	-10%	29
CN(C)c1ccc(/C=C2/C(=O)Nc3ccccc32)cc1	.	.	.	.	2µM*	.
CN(C(=O)c1ccc(NC(=O)C2CCCN(C(=O)OC(C)(C)C)C2)cc1)C1CCC1 (centres undefined)	.	.	.	-30%	.	-5
COc1cccc(-c2nc(NCc3cccnc3)c3ccccc3n2)c1O	?	12µM*	-21%[46.1 µM]	?	?	55
CCc1cccc(NC(=O)c2cc3c(=O)oc4ccc(C)cc4c3s2)c1	.	.	-1%[46.1 µM]	.	-2%[46.1 µM]	-11
CC(=O)NC(Cc1c[nH]c2ccccc12)C(=O)OCC(=O)Nc1ccc2c(c1)OCO2 (centres undefined)	-13%	16%	-4%	3%	?	15
Cc1cc2nc(C)n(CCCNC(=O)Nc3ccc(F)cc3)c2cc1C	.	12µM*	?	-27%	?	-40
O=C(CSc1nc2ccsc2c(=O)n1-c1ccc(Br)cc1)NCc1ccc(Cl)cc1	.	.	2%[46.1 µM]	.	.	17
Cc1ccccc1OCC(=O)NCC(c1ccc(Cl)cc1)N1CCOCC1 (centres undefined)	.	.	-1%[46.1 µM]	.	-7%[46.1 µM]	-38
CN(Cc1ccccc1)C(=S)NC(=O)c1ccc(-c2ccccc2)cc1	7.4µM*	?	6%	0%	?	-40
COc1cccc(N2CCN(C(c3ccccn3)c3nnnn3C(C)(C)C)CC2)c1 (centres undefined)	?	?	-3%	-6%	5%	-6
O=C1OC(/C(=C\Nc2cc(Cl)ccc2O)[N+](=O)[O-])c2ccccc21 (centres undefined)	?	10µM*	19%	-25%	?	-77*
O=C(CCl)Nc1ccccc1Sc1ccc(Cl)cc1	?	.	?	?	23µM*	-103*
COc1ccc(N=c2oc3cc(O)ccc3cc2C(=O)Nc2ccccn2)cc1OC	-11%	4.7µM*	.	?	.	9
COC(=O)[C@]12CCCCC=C1N(Cc1ccc(Cl)cc1Cl)C(=O)[C@H](CC(=O)NCCCN1CCCC1=O)C2	.	.	.	.	.	18
CC(C)(C)C(=O)Nc1ccc(Sc2ccc([N+](=O)[O-])cc2)cc1	2.3µM*	?	-10%	?	?	-30
CC(C)CC(=O)Nc1nc(-c2ccc(S(=O)(=O)N3CCOCC3)cc2)cs1	?	?	?	?	-10%	-39
C/C(CC(=O)Nc1ccc(Cl)c(C(F)(F)F)c1)=N\NC(=O)c1cnccn1	-8%	?	?	?	?	-23
O=C(N/N=C/c1c[nH]c2ccccc12)c1ccncc1	12µM*	12%	15%	-6%	-17%	14
Cc1ccccc1OCC(O)CNC1CCC(NCC(O)COc2ccccc2C)CC1 (centres undefined)	3.7µM*	0.93µM*	?	?	1.1µM*	-100*
Cc1ccn2c(=O)cc(COc3ccc(NC(=O)COc4ccc(C)c(C)c4)cc3)nc2c1	.	.	-12%[46.1 µM]	.	.	-8
CN(C1CCCCC1)S(=O)(=O)c1ccc2c(c1)c(=O)c(C(=O)NCc1ccc(F)cc1)cn2C	.	.	7%[46.1 µM]	.	6%[46.1 µM]	5
COc1ccc2c(c1)CCc1c(C(=O)N3CCOCC3)noc1-2	.	127%	?	-8%	?	87
CCOC(=O)c1cc(-c2ccccc2)sc1NC(=O)CN1C(=O)NC(CC)(c2ccccc2)C1=O (centres undefined)	?	.	-3%	-16%	-19%	-28
COc1ccc(CNCCC(c2ccccc2)c2ccc3c(c2)OCO3)cc1 (centres undefined)	?	?	?	10µM*	?	-18
SMILES	Pf growth 96h	Pf growth 48h	Lassa entry inh	HCV inh	MARV entry inh	HCMV antiviral
Cn1c(=O)c2c(nc(NCc3ccc4c(c3)OCO4)n2Cc2ccccc2Cl)n(C)c1=O	17%	2%	-29%	5%	-17%	3
COC(=O)CC(=O)CSc1nc(C)cc(C)c1C#N	8.3µM*	21%	0%	4%	1%	-8
CC(C)Nc1nc(NC(C)C)nc(N(C#N)C(C)C(=O)N(C)C)n1 (centres undefined)	5.2µM*	-8%	.	.	.	.
Cc1nc(C(=O)NNC(=O)c2ccc(C(F)(F)F)cc2)cs1	?	?	-17%	?	?	-89*
CC(C)C[C@H]1COc2c(Cl)cccc2S(=O)(=O)N1Cc1cccc(Cl)c1	.	.	.	.	?	-17
COc1ccc(-c2noc3ccccc23)cc1	.	.	.	.	.	4
Cc1ccc(-c2[nH]c3ccccc3c2SCCNC(=O)c2cc3ccccc3oc2=O)cc1	5.9µM*	?	-7%	-1%	-3%	-22
CCOC(=O)Cn1c(=O)oc2cc(S(=O)(=O)N3CCCC(C(=O)OCC)C3)ccc21 (centres undefined)	10µM*	.	.	4%	.	-19
Cc1nc(N)nc(C)c1Cc1ccccc1	.	-10%	-7%	3%	-29%[46.1 µM]	-35
CCCN(CC1CC1)C(=O)COC(=O)c1[nH]c(C)c(C(=O)OCC)c1C	12µM*	.	?	?	-24%	-3
COc1ccc(/C=c2\sc3nc(=O)c(C)nn3c2=O)c(OC)c1	0%	11%	.	10%	.	-62*
CCOC(=O)Cc1c(C)c2ccc(N(CC)CC)cc2oc1=O	-14%	3.7µM*	-8%	10µM*	-3%	16
O=C(CCN1C(=O)/C(=C/c2ccc(F)cc2)SC1=S)NC1CCS(=O)(=O)C1 (centres undefined)	?	-14%	8%[46.1 µM]	3%	-8%[46.1 µM]	?
COc1cccc(Nc2nc(N)nc(C(F)(F)F)n2)c1	55%	62%	7%	-21%	?	38
Cc1cc(C)c(NC(=O)C2CCN(c3cnccn3)CC2)c(C)c1	13µM*	6%	17%	13%	-21%	-18
O=S(=O)(c1ccccc1)n1nc(-c2ccc(Cl)cc2)nc1NCc1ccccc1	.	.	16%[46.1 µM]	.	?	62
COC1=CC(=O)c2c(ccc3ncnc(N)c23)C1=O	.	.	?	?	?	-99*
CC1(C)CC2(CC(c3ccc(F)cc3)c3ccc(O)cc3O2)NC(=S)N1 (centres undefined)	-16%	2.3µM*	.	-23%	.	0
